PubChem BioAssay
Activity calls are given as the source filed them.

How the values were obtained:
[1] = system: XIP peptide (Xip251-270) binding; assay: XIP fragment 251-270 binding compounds – biochemical, small-molecule microarray, fluorescence 635/667 nm, 0.1 µg/mL protein, primary screen (AID 1182); settings: fluorescent protein binding, 635 nm, higher = more signal, called active from +8 up or from −8 down
XIP peptide (Xip251-270) = assay: compounds binding XIP fragment 251-270 – biochemical, small-molecule microarray, fluorescence 635/667 nm, 0.5 µg/mL protein, primary screen (AID 1183); settings: fluorescence 635 nm, higher = more signal
[2] = blood-stage malaria parasite viability loss – strain 3D7, DAPI fluorescence, 100 nL, primary screen (AID 1184);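 also: parasites grown inside human red blood cells in medium with human serum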; settings: P. falciparum 3D7 growth, 3 d, higher = more signal
[3] = biological target: Homeobox protein Hox-A13 (Mus musculus) (UniProt Q62424); assay: disruptors of Hoxa13 oligonucleotide interaction – biochemical, fluorescence polarization, labeled oligonucleotide, primary screen (AID 1185); settings: Hoxa13:DNA binding, 15 min, higher = more signal, called active from +8 up or from −8 down
Sequence of Homeobox protein Hox-A13 (Mus musculus) (Q62424 whole entry, looked up): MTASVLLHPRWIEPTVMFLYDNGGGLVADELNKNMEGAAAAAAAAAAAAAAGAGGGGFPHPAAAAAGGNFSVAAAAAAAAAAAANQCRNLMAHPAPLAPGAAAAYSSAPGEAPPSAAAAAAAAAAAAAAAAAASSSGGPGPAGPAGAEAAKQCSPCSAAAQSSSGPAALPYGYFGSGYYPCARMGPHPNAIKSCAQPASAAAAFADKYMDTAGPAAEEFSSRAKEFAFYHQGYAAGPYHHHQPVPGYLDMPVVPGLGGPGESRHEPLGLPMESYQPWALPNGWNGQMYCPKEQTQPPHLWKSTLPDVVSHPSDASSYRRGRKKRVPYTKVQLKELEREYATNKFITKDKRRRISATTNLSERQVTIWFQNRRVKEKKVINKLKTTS

Structure (SMILES)	composite z-score [1]	composite z-score (XIP peptide (Xip251-270))	z-score [2]	z-score [3]
CCOC(=O)[C@H](Cc1ccccc1)NC(=O)CCC1CC(OC(=O)NCc2cccc3ccccc23)CC2(CCCC(COC(=O)NCCOc3ccccc3)O2)O1 (some centres not stated)	-0.0988 (inactive)	0.512	-1.86	-2.04 (inactive)
C=CC[C@@H]1C=C[C@H](ON=C2C[C@@H](O)[C@@H](O)[C@@H]3[C@@H]4C(=O)N(CC)C(=O)[C@@H]4CC[C@@H]23)[C@@H](CO)O1	-0.192 (inactive)	-1.06	-0.689	0.0713 (inactive)
CO[C@H]1COC(=O)CC=C[C@H](C)[C@H](OC)COC(=O)[C@@H](C)NC(=O)CC=C[C@@H]1C	0.533 (inactive)	0.356	-0.205	-0.75 (inactive)
O=C(NCCC[N+]1=CC=NC1c1ccccc1)N1CCCc2nc(-c3ccc(Br)cc3)ccc21 (configuration not stated)	0.638 (inactive)	0.0388	-0.449	-7.21 (inactive)
O=C1[C@H]2[C@H]3[C@H](O)[C@H](O)CC(=NOC[C@@H](O)COCc4ccco4)[C@@H]3CC[C@H]2C(=O)N1Cc1ccccc1	0.41 (inactive)	0.64	-0.986	-2.98 (inactive)
CO[C@H]1COC(=O)[C@H](CCSC)NC(=O)CC=C[C@@H](C)[C@H](OC)COC(=O)[C@@H](OCc2ccccc2)C=C[C@@H]1C	2.65 (inactive)	0.358	-0.772	-1.29 (inactive)
O=C1C=C[C@@H](O)[C@@H]2[C@@H]3C(=O)N(c4cccc(Oc5ccccc5)c4)C(=O)[C@@H]3CC[C@@H]12	-0.0205 (inactive)	0.528	-1.46	-0.827 (inactive)
CC(=O)OC[C@H]1O[C@H](C#CCC2CCCCC2)C=C[C@@H]1OC(C)=O	0.525 (inactive)	0.392	0.951	-5.27 (inactive)
CCOC(=O)[C@H](Cc1ccccc1)NC(=O)CCC1CC(OC(=O)NCc2cccc3ccccc23)CC2(CCCC(COC(=O)NCc3ccc4c(c3)OCO4)O2)O1 (some centres not stated)	-0.322 (inactive)	0.818	0.721	-3.19 (inactive)
C[C@@H](c1ccccc1)N1C(=O)[C@H]2[C@H]3[C@H](O)[C@H](O)CC(=NOCc4ccccc4)[C@@H]3CC[C@H]2C1=O	0.641 (inactive)	0.169	-1.49	-3 (inactive)
C[C@H]1CC[C@@H](C(=O)O)N[C@@H]1c1cccc(N2CCCC2=O)c1	0.641 (inactive)	-0.397	0.752	-0.0351 (inactive)
COc1ccc(O[C@H]2C=C[C@@H](c3ccccc3)O[C@@H]2COC(=O)CCC(C)=NOC[C@@H](O)COCc2ccco2)cc1	-0.0073 (inactive)	-0.448	0.048	-5.52 (inactive)
CCN(CC)CC(O)CN1CCCCc2nc(C)c(C)cc21 (configuration not stated)	-0.344 (inactive)	-0.136	0.694	-1.17 (inactive)
COC(=O)CC=C[C@@H](C)[C@@H](C=NOC[C@@H](C)[C@H](OCc1ccccc1)C(C)C)NS(=O)(=O)c1ccc(C)cc1	0.265 (inactive)	-0.0132	-0.192	-4.05 (inactive)
Cc1ccc(S(=O)(=O)N[C@@H]2COC(=O)CC=C[C@@H](C)[C@H](NS(=O)(=O)c3ccc(C)cc3)COC(=O)[C@H](C)NC(=O)CC=C[C@H]2C)cc1	-0.668 (inactive)	-0.564	-0.196	-1.11 (inactive)
COc1ccc(COC(=O)NN=C2C[C@@H](O)[C@@H](O)[C@@H]3[C@@H]4C(=O)N(C[C@@H]5CCCO5)C(=O)[C@@H]4CC[C@H]23)cc1	-0.0696 (inactive)	-0.239	-0.534	0.459 (inactive)
CCOC(=O)[C@H](CC(C)C)NC(=O)CCC1CC(OC(=O)NCc2ccc3c(c2)OCO3)CC2(CCCC(COC(=O)NCc3ccccc3)O2)O1 (some centres not stated)	0.117 (inactive)	0.118	-1.79	-6.86 (inactive)
COc1ccc(O[C@H]2C=C[C@@H](c3ccccc3)O[C@@H]2CO)cc1	0.0493 (inactive)	0.546	-0.672	-1.6 (inactive)
CCN1C(=O)[C@H]2[C@H]3[C@H](O)[C@H](O)CC(=NOCC=C(C)CCC=C(C)C)[C@@H]3CC[C@H]2C1=O	-0.544 (inactive)	0.615	-0.298	-3.73 (inactive)
CC(=O)OC[C@H]1O[C@@H](ON=C(C)CCC(=O)OC[C@H]2O[C@H](C#Cc3ccccc3)C=C[C@@H]2Oc2ccc(C)cc2)[C@H](OC(C)=O)[C@@H](OC(C)=O)[C@@H]1OC(C)=O	0.0771 (inactive)	0.625	-0.713	-3.79 (inactive)
CCOC(=O)[C@H](Cc1ccccc1)NC(=O)CCC1CC(OC(=O)NCCc2ccc(F)cc2)CC2(CCCC(COC(=O)NCCOc3ccccc3)O2)O1 (some centres not stated)	-0.337 (inactive)	0.401	-1.7	-2.88 (inactive)
CC(C)CON=C1[C@H]2CCn3c(=O)n(C)c(=O)n3[C@H]2[C@H](O)[C@@H]2O[C@H]12	-0.12 (inactive)	0.245	1.43	0.322 (inactive)

Structure (SMILES)	composite z-score [1]	composite z-score (XIP peptide (Xip251-270))	z-score [2]	z-score [3]
COc1ccc(O[C@H]2C=C[C@@H](c3ccccc3)O[C@@H]2COC(=O)NCc2cccc3ccccc23)cc1	-0.318 (inactive)	0.143	-0.806	1.25 (inactive)
CCCNC(=O)OC[C@H]1O[C@H](CCON=C2c3cc(OC)ccc3O[C@H](c3cccc(OC)c3)[C@H]2O)C=C[C@@H]1Oc1ccc(OC)cc1	0.328 (inactive)	0.693	0.365	-1.94 (inactive)
CCOC(=O)CCN1C(=O)[C@H]2[C@H]3[C@H](O)[C@H](O)CC(=O)[C@@H]3CC[C@H]2C1=O	0.0603 (inactive)	0.61	-0.0726	-2.98 (inactive)
Cc1cc(C)c(-c2cc([C@H](C)ON=C[C@@H](C)[C@H](OCc3ccccc3)C(C)C)on2)c(C)c1	-0.0022 (inactive)	-0.291	-0.317	-0.415 (inactive)
CCN1C(=O)[C@H]2[C@H]3[C@H](O)[C@H](O)CC(=NOC(C)CN4CCCc5nc(C)c(C)cc54)[C@@H]3CC[C@H]2C1=O (some centres not stated)	0.302 (inactive)	0.148	0.393	-10.2 (active)
O=C1[C@H]2[C@H]3[C@H](O)[C@H](O)CC(=NO[C@@H]4O[C@H](CO)[C@@H](O)[C@H](O)[C@H]4O)[C@H]3CC[C@H]2C(=O)N1C[C@@H]1CCCO1	-0.48 (inactive)	0.184	0.656	0.594 (inactive)
C[C@H]1CC[C@H]2C(=O)N[C@H](Cc3ccccc3)C(=O)N2[C@@H]1c1ccccc1	0.469 (inactive)	0.647	0.388	-0.879 (inactive)
CO[C@H]1COC(=O)CC=C[C@@H](C)COC(=O)[C@H]2CCCN2C(=O)CC=C[C@H]1C	0.0735 (inactive)	0.286	0.655	-0.292 (inactive)
CCOC(=O)NN=C1C[C@@H](O)[C@@H](O)[C@@H]2[C@@H]3C(=O)N(c4ccc(F)cc4F)C(=O)[C@@H]3CC[C@H]12	0.192 (inactive)	-0.119	-1.36	1.14 (inactive)
CCCNC(=O)OC[C@H]1O[C@H](CCON=C[C@@H](NS(=O)(=O)c2ccc(C)cc2)[C@H](C)C=CCC(=O)OC)C=C[C@@H]1Oc1ccc(OC)cc1	-0.349 (inactive)	-0.501	-0.862	-4.48 (inactive)
O=C1C2=CC[C@H]3C(=O)N(C[C@@H]4CCCO4)C(=O)[C@H]3[C@H]2[C@H](O)[C@@H]2O[C@H]12	-0.14 (inactive)	0.39	-0.434	-3.47 (inactive)
O=C1C=C[C@@H](O)[C@@H]2[C@@H]3C(=O)N(Cc4ccccc4)C(=O)[C@@H]3CC[C@@H]12	0.771 (inactive)	-0.0049	-0.0141	0.291 (inactive)
CO[C@@H]1COC(=O)[C@H](CCSC)NC(=O)CC=C[C@@H](C)COC(=O)[C@@H]2CCCN2C(=O)CC=C[C@H]1C	0.665 (inactive)	0.352	-0.494	0.213 (inactive)
COc1ccc(O[C@H]2C=C[C@@H](C#Cc3ccccc3)O[C@@H]2CO)cc1	-0.727 (inactive)	0.266	0.284	-3.22 (inactive)
C#CCCCON=C1C[C@@H](O)[C@@H](O)[C@@H]2[C@@H]3C(=O)N([C@@H](C)c4ccccc4)C(=O)[C@@H]3CC[C@@H]12	-0.406 (inactive)	-0.125	-0.913	-2.28 (inactive)
CC(CCC(=O)OC[C@H]1O[C@H](C#Cc2ccccc2)C=C[C@@H]1Oc1ccc(C)cc1)=NOC(C)CN1CCCc2nc(C)c(C)cc21 (some centres not stated)	0.687 (inactive)	0.529	-1.9	-3.93 (inactive)
CC(CCC(=O)OC[C@H]1O[C@H](C#Cc2ccccc2)C=C[C@@H]1Oc1ccc(C)cc1)=NO[C@H](C)c1cn([C@@H]2COC[C@H]2O)nn1	0.0435 (inactive)	-0.391	-0.114	-4.04 (inactive)
COc1ccc(OC[C@@H](CO)OC)cc1	0.617 (inactive)	-0.317	1.62	-0.0261 (inactive)
COc1ccc(COC(=O)NN=C2C[C@@H](O)[C@@H](O)[C@@H]3[C@@H]4C(=O)N(C[C@@H]5CCCO5)C(=O)[C@@H]4CC[C@@H]23)cc1	-0.155 (inactive)	0.744	-0.0701	0.903 (inactive)
CC(CCN1CCc2nc(-c3ccccc3)c(-c3ccccc3)cc2C1)=NO[C@H](C)c1cn([C@H](CO)Cc2ccccc2)nn1	0.899 (inactive)	0.529	-0.618	-5.22 (inactive)
C=CC[C@@H]1C=C[C@H](ON=C[C@@H](NS(=O)(=O)c2ccc(C)cc2)[C@H](C)C=CCC(=O)OC)[C@@H](CO)O1	0.278 (inactive)	0.463	-0.174	-4.66 (inactive)
